# Experimental data as given in ChEMBL document CHEMBL1157539, “Thousands of chemical starting points for antimalarial lead identification” (Nature, 2010).
# Several values for one entry are separate records, joined by “and”; a condition that tells them apart may be missing. Equal values may be shown once.
# Tested on: HepG2
# Assay: GSK_TCMDC: Percent inhibition of human HepG2 cell line. Test compounds present at 10uM.
# Format: functional
row,Structure (SMILES),Inhibition
1,C/C=C1/CN2CC[C@H]1C[C@H]2[C@H](O)c1ccnc2ccc(OC)cc12,0%
2,N#Cc1c(Cl)cccc1Oc1ccc(S(=O)(=O)N2CCC(CN3CCC(c4c[nH]c5ccccc45)CC3)CC2)cc1,36%
3,COc1ccccc1CNCC(O)c1cc(C(F)(F)F)ccc1C(F)(F)F (stereo not given),10%
4,CCN1CC=C(c2c[nH]c3ccccc23)CC1,27%
5,O=C(Nc1ccc(Cl)c(Cl)c1)N1CCC(CN2CCC(c3c[nH]c4ccccc34)CC2)CC1,46%
6,O=C(NC1CCC(CN2CCC(c3c[nH]c4ccccc34)CC2)CC1)c1csc(-c2cccc(Cl)c2Cl)n1 (stereo not given),34%
7,Cl.c1ccc2c(NCCCCCCCCCNc3c4ccccc4nc4ccccc34)c3ccccc3nc2c1,99%
8,C=C[C@H]1CN2CC[C@H]1C[C@H]2[C@H](O)c1cc(/C=C/c2ccc(F)cc2)nc2ccc(OC)cc12.Cl,25%
9,COc1cc(C=CC(=O)NC2CCC(CN3CCC(c4c[nH]c5ccccc45)CC3)CC2)cc(OC)c1 (stereo not given),38%
10,COc1cccc(/C=C/C(=O)NC2CCC(CN3CCC(c4c[nH]c5ccccc45)CC3)CC2)c1 (stereo not given),30% and 19%
11,CC[C@H]1CN2CC[C@H]1C[C@H]2[C@H](O)c1cc(/C=C/c2ccc(F)cc2)nc2ccc(OC)cc12.Cl,55%
12,CC(C)CN1CCC(N(C)c2cc(NC(=O)c3cccc(F)c3)ccn2)CC1.O=C(O)C(F)(F)F,8%
13,COc1c(F)cc(CC(C)NCC(O)c2cccc(Cl)c2)cc1F.Cl (stereo not given),0%
14,COCCNCc1cccc(-c2ccccc2CN(C(=O)Nc2ccccc2)C2CCN(Cc3ccccc3)CC2)c1.O=C(O)C(F)(F)F,30%
15,O=C1c2ccccc2CCC1CCN1CC=C(c2c[nH]c3ccccc23)CC1 (stereo not given),5%
16,CC(=O)C1(c2ccccc2)CCN(CCC2(c3ccc(Cl)c(Cl)c3)CN(C(=O)C3CCCCC3)CCO2)CC1 (stereo not given),3%
17,Cc1ccc(CC(C)NCC(O)c2cccc(C#N)c2)cc1 (stereo not given),2%
18,Oc1ccccc1CNCC(O)c1cc(C(F)(F)F)cc(C(F)(F)F)c1 (stereo not given),15%

row,Structure (SMILES),Inhibition
1,O=C(/C=C/c1cc([N+](=O)[O-])ccc1Cl)NC1CCC(CN2CCC(c3c[nH]c4ccccc34)CC2)CC1 (stereo not given),21%
2,O=C(/C=C/c1ccc(Cl)cc1)NC1CCC(CN2CCC(c3c[nH]c4ccccc34)CC2)CC1 (stereo not given),40% and 39%
3,Cc1ccc(CC(C)NCC(O)c2cccc(C(F)(F)F)c2)c(C)c1.Cl (stereo not given),3%
4,CC[C@H]1CN2CC[C@@H]1C[C@H]2[C@H](O)c1cc[n+]([O-])c2ccc(OC)cc12,0%
5,O=C(CSc1ccc(Cl)cc1)NC1CCC(CN2CCC(c3c[nH]c4ccccc34)CC2)CC1 (stereo not given),41%
6,COc1ccc(CCNCc2ccc3nc(N)c(C)cc3c2)cc1.Cl,0%
7,COc1ccc2nc(-c3ccc(F)cc3)cc([C@@H](O)[C@@H]3C[C@@H]4CCN3CC4C=NO)c2c1 (stereo not given in full),14%
8,CCN1CCC2(c3cccc(OC)c3)Cc3nc4ccccc4c(-c4ccccc4)c3CC2C1 (stereo not given),0%
9,O=C(O)/C=C\C(=O)O.OC1(c2ccc(Cl)c(C(F)(F)F)c2)CCN(CCOC2c3ccccc3CSc3ccc(Cl)cc32)CC1 (stereo not given),3%
10,O=C(/C=C/c1ccc(Cl)c(Cl)c1)NC1CCC(CN2CCC(c3c[nH]c4ccc(O)cc34)CC2)CC1 (stereo not given),35% and 38%
11,COc1cc(NC(=O)c2nn(CCCN3CCC4(CC3)C(=O)NCN4c3ccccc3)cc2-c2ccc(Cl)c(Cl)c2)cc(OC)c1OC,0%
12,CC[C@H]1CN2CC[C@@H]1C[C@H]2[C@H](O)c1cc(N2CCC(O)(c3ccccc3)CC2)nc2ccc(OC)cc12,14%
13,CC[C@H]1CN2CC[C@@H]1C[C@H]2[C@H](O)c1cc(N2CCSCC2)nc2ccc(OC)cc12,2%
14,C=C[C@H]1CN2CC[C@H]1C[C@H]2[C@H](O)c1ccnc2ccccc12 [CINCHONIDINE],9%
15,CCCCCCCN1C2CCC1CC(CCOc1ccnc3ccc(OC)cc13)C2 (stereo not given),23%
16,Cl.c1ccc2c(NCCCCCCNc3c4c(nc5ccccc35)CCCC4)c3c(nc2c1)CCCC3,90%
17,CCOC(C(=O)OCC1CCCN1C)(c1ccccc1)c1ccccc1 (stereo not given),13%
